Laboratory results taken from PubChem BioAssay AID493033 (ICCB-Longwood Screening Facility, Harvard Medical School, 2011).
Several values for one entry are separate records, joined by “and”; a condition that tells them apart may be missing. Identical values can stand only once. The campaign covered roughly 100,000 compounds. About 930 (0.93%) were called active. The sample holds actives, similar compounds and a random draw of the others, so the mix is not that of the screen. No stated cut-off is given here; in the data, active means inhibition mostly above about 56% (no sharp cut-off); inactive means mostly below about 77%. More than one record can exist for a structure, and the calls need not agree.

What follows are molecules tested against Salicylate synthase (Mycobacterium tuberculosis (strain CDC 1551 / Oshkosh)) (UniProt P9WFX0) (assay: inhibitors of M. tuberculosis MbtI – biochemical, fluorescence intensity, primary screen (AID 493033)). Settings: purified MbtI enzyme, fluorescence intensity read-out, stronger effect = higher value, concentration not given here.
Salicylate synthase (Mycobacterium tuberculosis (strain CDC 1551 / Oshkosh)), sequence (P9WFX0 whole entry, looked up): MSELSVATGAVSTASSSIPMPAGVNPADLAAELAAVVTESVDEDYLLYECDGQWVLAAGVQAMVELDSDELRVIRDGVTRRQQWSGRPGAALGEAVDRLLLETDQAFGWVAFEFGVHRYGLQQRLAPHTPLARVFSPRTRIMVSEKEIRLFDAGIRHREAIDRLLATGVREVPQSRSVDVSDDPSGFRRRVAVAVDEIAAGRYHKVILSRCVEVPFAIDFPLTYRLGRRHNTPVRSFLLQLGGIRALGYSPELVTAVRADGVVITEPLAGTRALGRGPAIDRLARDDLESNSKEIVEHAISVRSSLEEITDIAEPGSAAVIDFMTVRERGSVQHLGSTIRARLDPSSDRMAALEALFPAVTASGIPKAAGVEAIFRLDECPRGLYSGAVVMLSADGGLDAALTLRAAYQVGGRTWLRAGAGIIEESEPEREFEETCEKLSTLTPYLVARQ
`S=C(NCCc1ccc(Cl)cc1)Nc1ccccc1` was tested, and the inhibition was -14.1% (inactive). `CCN(CC)c1ccc(-n2nc3cc(C)c(NC(C)=O)cc3n2)cc1` was tested, and the inhibition was 88.6% (inactive). `CCOC(=O)c1oc2ccccc2c1CN1c2cccc3cccc(c23)S1(=O)=O` was tested, and the inhibition was -5.65% (inactive). With `CC(=O)NC(c1ccccc1)c1ccc2cccnc2c1O` (centres undefined) the inhibition was -4.35% (inactive). In the case of `c1ccc(C(N2CCOCC2)N2CCOCC2)cc1`, the inhibition is reported as -2.5% (inactive). With `Nn1c(SCC(=O)Nc2ccc(S(=O)(=O)N3CCCC3)cc2)nnc1-c1ccccc1` the inhibition was 87.7% (active). With `Cc1nc(SCC(=O)c2ccc(NS(C)(=O)=O)cc2)n(C2CCCCC2)c1C` the inhibition was -5.8% (inactive). `CC1(C)Oc2ccccc2C2CC(c3ccccc3)=NN21` (centres undefined) was tested, and the inhibition was 10.8% (inactive). In the case of `CC(O)CNc1nc2ccccc2n1CC(O)COCc1ccco1` (centres undefined), the inhibition is reported as -2.1% (inactive). In the case of `CCCCNC(=O)c1cccc(OC)c1`, the inhibition is reported as -2.5% (inactive). With `CC(C)Cn1c(SCc2nnc(-c3ccccc3)o2)nnc1-c1ccccc1F` the inhibition was -1.55% (inactive). For `CCSc1nnc(SCC(=O)N2CC(=O)Nc3ccccc32)s1`, the inhibition was 12.2% (inactive). In the case of `CC1=C(C(=O)Nc2cccc(C(F)(F)F)c2)C(c2ccc3c(c2)OCO3)NC(=O)N1` (centres undefined), the inhibition is reported as 5.1% (inactive). With `COc1cc(Br)c(CC(=O)N2CCOCC2)cc1OC` the inhibition was -8.25% (inactive). `COC(=O)c1ccc(CSCC(=O)Nc2ccc(C)c(C)c2)o1` was tested, and the inhibition was -3.9% (inactive). With `O=C(OCCCn1c(=O)[nH]c2ccccc21)c1ccc(S(=O)(=O)N2CCOCC2)cc1` the inhibition was -5% (inactive). `COc1ccc(CC(=O)Nc2ccccc2)cc1` was tested, and the inhibition was -14.4% (inactive). For `COCCCn1cc(C(=O)c2cc(F)ccc2O)cc(C#N)c1=O`, the inhibition was 0.95% (inactive). For `O=C(CS(=O)(=O)c1ccccc1)Nc1ccccc1O`, the inhibition was -1.55% (inactive). With `S=C(Cc1ccccc1)N1CCCCC1` the inhibition was 29.6% (inactive). `CCCCS(=O)(=O)N(O)c1ccc(Cl)cc1` was tested, and the inhibition was 84.8% (active). For `O=C1c2ccccc2C(=O)N1CNc1ccccc1C1CC1`, the inhibition was -16.8% (inactive). In the case of `COC(=O)c1cccc(OCC(O)CNC2CCN(Cc3ccccc3)CC2)c1` (centres undefined), the inhibition is reported as 12.9% (inactive). `O=C1CCN(C(=S)NCCc2ccccc2)CC1` was tested, and the inhibition was 14.8% (inactive). `Cc1ccc(NC(=O)COC(=O)C2CCC2)cc1Cl` was tested, and the inhibition was -5.6% (inactive). In the case of `S=c1[nH]nc(Nc2ccccc2)s1`, the inhibition is reported as 99.7% (active). In the case of `Cc1ccccc1NC(=O)COC(=O)c1ccccc1`, the inhibition is reported as 16.1% (inactive). For `O=C(/C=C\c1cn(-c2ccccc2)nc1-c1cccs1)N1CCOCC1`, the inhibition was -50.8% (inactive). `COC(=O)c1ccc(C(=O)Nc2cc(Cl)ccc2Cl)cc1N` was tested, and the inhibition was -179% (inactive). For `O=C(NCCC1=CCCCC1)Nc1ccc(Cl)cc1`, the inhibition was -5% (inactive). For `O=C(O)CCCN1C(=O)c2ccccc2Sc2ncccc21`, the inhibition was 4.25% (inactive). With `O=C(CSc1ccccc1)Nc1ccc(NC(=O)c2ccco2)cc1` the inhibition was 9.65% (inactive). `Cc1onc(-c2ccccc2)c1C(=O)Sc1ccc(C(F)(F)F)cn1` was tested, and the inhibition was 94.8% (active). With `CNC(=O)O/N=C/c1nn(C(C)=O)cc1Br` the inhibition was 2.45% (inactive). In the case of `C=CCn1c(SCC(=O)c2ccc(N(C)S(C)(=O)=O)cc2)nnc1C1CCCCC1`, the inhibition is reported as 0.8% (inactive). For `CN=Cc1cc(-c2ccccc2)sc1S`, the inhibition was 95.8% (active). `COC(=O)c1cc(Cl)cc(Cl)c1O` was tested, and the inhibition was -95.7% (inactive). In the case of `COc1ccc(C#N)cc1`, the inhibition is reported as -8.8% (inactive). For `CC(C(=O)N1CCOCC1)C1SC(=O)NC1=O` (centres undefined), the inhibition was -3.8% (inactive). With `COCCn1cnc2ccccc21` the inhibition was -7.65% (inactive). In the case of `Cn1c(SCc2nc(-c3cccs3)no2)nnc1-c1ccncc1`, the inhibition is reported as -11.6% (inactive). `COc1cc(NS(=O)(=O)c2cc(C)c(Cl)cc2C)c(C(=O)O)cc1OC` was tested, and the inhibition was -26.2% (inactive). In the case of `CC(C)Sc1n[nH]c(=S)n1N`, the inhibition is reported as 98.2% (active). In the case of `COC(=O)c1cccc(NC(=O)CCCN2C(=O)c3ccccc3C2=O)c1`, the inhibition is reported as -11.5% (inactive). `CCOC(=O)c1c(-n2cnnn2)sc(C)c1C` was tested, and the inhibition was 589% [above what the read-out allows, likely interference] (inactive). In the case of `COc1cccc(CN(C)C(=O)/C=C/c2ccco2)c1OC`, the inhibition is reported as 9.5% (inactive). In the case of `CC1CC(=O)Nc2ccccc2N1C(=O)CSc1ccccn1` (centres undefined), the inhibition is reported as -3.2% (inactive). In the case of `Cc1ccc(C(=O)CN(C)C2CCCCC2)cc1`, the inhibition is reported as 12.6% (inactive). In the case of `Cn1ncc2c(NCc3cccnc3)ncnc21`, the inhibition is reported as 0.9% (inactive). In the case of `COC(=O)c1cccc(Cn2nc(C)c(Cl)c2C)c1`, the inhibition is reported as -1.2% (inactive). `COc1ccc(NC(=S)N2CCCCC2)cc1` was tested, and the inhibition was -6.7% (inactive). In the case of `N#CSc1ccc(N2CCCCC2)cc1`, the inhibition is reported as 21.2% (inactive). With `N#C/C(=N\Nc1ccccc1)C(=O)C1CC1` the inhibition was 97% (active). For `O=C(O)CCCN1C(=O)/C(=C2\SC(=S)N(CCCC(=O)O)C2=O)SC1=S`, the inhibition was 88.5% (active). In the case of `Fc1ccc(NC(=S)N2CCN=C2Nc2ccc(F)cc2)cc1`, the inhibition is reported as 72.3% (active). In the case of `S=c1[nH]nc(COc2ccccc2)o1`, the inhibition is reported as 64% (active) and 19.4% (inactive). `O=C1C=CC(=O)N1Cc1ccc(Cl)cc1` was tested, and the inhibition was 71.7% (active). With `COc1ccc(OC)c(NC(=O)CS)c1` the inhibition was 97.5% (active). `CCOC(=O)CSc1ccccn1` was tested, and the inhibition was 81.9% (active). `Cc1ccccc1NC(=O)NC(=O)CC#N` was tested, and the inhibition was -2.55% (inactive). `CSc1cc(-c2ccc(F)cc2)nn1S(=O)(=O)c1cccc(C(F)(F)F)c1` was tested, and the inhibition was -4.6% (inactive). With `CC(C)(C)c1ccc(CSc2nc3c(c(=O)[nH]2)CCC3)cc1` the inhibition was 81.7% (active). For `CCCn1c(SC(C(=O)NC(=O)NC)c2ccccc2)n[nH]c1=O` (centres undefined), the inhibition was -3.85% (inactive). With `COc1ccc(Cc2n[nH]c(=S)n2NC(=O)Nc2ccc(C)cc2)cc1` the inhibition was 92.9% (active). With `O=C1CN(C(=O)C2COc3ccccc3O2)c2ccccc2N1` (centres undefined) the inhibition was -23.2% (inactive). With `Cc1onc(-c2ccccc2)c1C(=O)NNc1ccc(C(C)(C)C)cc1` the inhibition was 3.55% (inactive). With `CC1CCCCC1NC(=O)COc1ccc(C#N)cc1` (centres undefined) the inhibition was -7.1% (inactive). `CC(C)NC(=O)CSc1nc(-c2ccccc2)cn1N` was tested, and the inhibition was 11.2% (inactive). In the case of `c1ccc(OCc2nc(-c3ccccn3)n[nH]2)cc1`, the inhibition is reported as 4.2% (inactive). `CC(C)c1n[nH]c(=S)n1N` was tested, and the inhibition was 96.5% (active). For `O=C(CCn1c(=O)oc2ccccc21)Sc1ccc(C(F)(F)F)cc1`, the inhibition was 70.7% (active). `COc1ccccc1-c1nnc(Cc2ccc(F)cc2Cl)o1` was tested, and the inhibition was -4.2% (inactive). With `NCCCN1Cc2ccccc2C1` the inhibition was 1.3% (inactive). For `S=c1ccc2ccccc2[nH]1`, the inhibition was 82.2% (active). For `Cc1ccc(NC(=S)Nc2ccc(C)cc2)cc1`, the inhibition was 56.7% (active). `Cc1nn2c(=O)/c(=C/c3ccccc3)sc2nc1=O` was tested, and the inhibition was -1.65% (inactive). `CSC(=S)Nc1ccc(C)cc1` was tested, and the inhibition was -4.35% (inactive). With `Cc1csc(/C(C#N)=N/OC(=O)c2ccco2)n1` the inhibition was 6.4% (inactive). `COc1cc(C#N)ccc1Oc1nc(CN2CCOCC2)nc2scc(-c3cccs3)c12` was tested, and the inhibition was 18.1% (inactive). For `NC(=S)CC(=O)NCc1ccccc1`, the inhibition was 65.2% (inactive). In the case of `Cc1nc2cccc[n+]2c(-c2ccccc2)c1C`, the inhibition is reported as -10.6% (inactive). For `CCn1cnc2cc(NCc3ccccn3)ccc21`, the inhibition was -5.05% (inactive). `CCn1c(=O)cc(SCC(=O)NC2CCCCC2)c2ccccc21` was tested, and the inhibition was -8.85% (inactive). For `Cc1ccc(NC(=O)CN2C(=O)OC(C)(C)C2(C)O)cc1` (centres undefined), the inhibition was -10% (inactive). In the case of `O=C(COC(=O)/C=C/c1cccs1)Nc1ncc(Br)s1`, the inhibition is reported as 0.8% (inactive). In the case of `Nc1nnc(SCc2ccccc2)s1`, the inhibition is reported as 38.8% (inactive). For `Cc1ccc(NC(N)=O)cc1`, the inhibition was -7.15% (inactive). For `O=c1ccc(-c2ccc(S(=O)(=O)Nc3ccccc3)o2)n[nH]1`, the inhibition was 1.95% (inactive). `CCOc1ccc2c(c1)sc1nc(=O)n(-c3ccccc3)c(=O)n12` was tested, and the inhibition was 3.85% (inactive). In the case of `COc1cccc(C(=O)Nc2ccccc2C#N)c1OC`, the inhibition is reported as -17.5% (inactive). In the case of `S=c1[nH]nc(-c2ccncc2)n1/N=C/c1cccnc1`, the inhibition is reported as -6.8% (inactive) and -8.55% (inactive). In the case of `CCc1c(C)sc2nc(CC(=O)N3CCOCC3)[nH]c(=O)c12`, the inhibition is reported as -33.3% (inactive). In the case of `CCCc1cc2c(cc1N)OCO2`, the inhibition is reported as 13.3% (inactive). `CCS(=O)(=O)Nc1ccc(Cl)cn1` was tested, and the inhibition was 89.8% (inactive). `NCCc1ccc(Cl)cc1` was tested, and the inhibition was -11.3% (inactive). `CCc1nc(NCCO)c(C#N)c2c1CCCC2` was tested, and the inhibition was -125% (inactive). `CCCCN=Cc1c(O)n(-c2ccc(Cl)cc2)c(=O)[nH]c1=O` was tested, and the inhibition was 21.5% (inactive). In the case of `CC(NC(=O)c1ccccc1NC(=O)c1ccco1)C(=O)NN(c1ccccc1)c1ccccc1` (centres undefined), the inhibition is reported as 31.5% (inactive). For `O=C(C1CCNCC1)N1CCCCC1`, the inhibition was 6.4% (inactive). With `O=C(CSc1nnc(-c2cccs2)n1-c1ccccc1)OC1CCS(=O)(=O)C1` (centres undefined) the inhibition was -45% (inactive). `NS(=O)(=O)c1ccc(CCNC(=O)CN2CC(=O)Nc3ccccc32)cc1` was tested, and the inhibition was 14.2% (inactive). For `CCOC(=O)C1=C(C)NC(C)=C(C(=O)OCC)C1C(=O)OCc1cc(=O)n2cc(C)ccc2n1`, the inhibition was -9.2% (inactive). In the case of `O=C(CSc1nnc2n1CCCCC2)N(Cc1cccs1)c1ccc2c(c1)OCCO2`, the inhibition is reported as -10.9% (inactive). With `CC(C)(C)c1nc(=S)[nH][nH]1` the inhibition was 59.2% (active). With `COc1cc2c(cc1OC)C(c1cc3cc4c(cc3[nH]c1=O)OCO4)N(C(=O)C1CCC1)CC2` (centres undefined) the inhibition was 87.5% (inactive). With `CCOC(=O)Cc1n[nH]c(=S)n1C1CCCC1` the inhibition was 13.4% (inactive). In the case of `O=C(CCCn1c(=O)oc2ccccc21)Nc1cccnc1`, the inhibition is reported as -8.05% (inactive). With `N=C1N=C(N)C(Cc2ccccc2)S1` (centres undefined) the inhibition was 84.2% (active). `Cc1cc2ncn(-c3ccc(S(=O)(=O)N4CCCC4)cn3)c2cc1C` was tested, and the inhibition was 35.2% (inactive).
